The record followed here is PubChem BioAssay (EPA / NIEHS).

The source made the active and inactive calls. Rule for the calls: active = hit-call score of the fitted dose curve at least 0.9, where 1 is the maximum; inactive = score below 0.9.

Common to all, as to settings: mRNA level, 48 h; actives raise or lower the signal
Read-out in test [1]: Bcl-2 (BAD) gene, BAD (gene 572)
In words: LTEA_HepaRG_BAD: Life Technologies and Expression Analysis (LTEA) Assay for Bcl-2 (BAD) gene using HepaRG (AID 2283469). The method, boiled down:
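BAD transcript change, measured by qRT-PCR against three housekeeping genes and fitted in both directions relative to 0.5% DMSO, after 48 h chemical treatment of human HepaRG liver cells at concentrations up to 100 uM.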

Read-out in test [2]: Bcl-2 (BAX) gene, BAX (gene 581)
The test can be described thus: LTEA_HepaRG_BAX: Life Technologies and Expression Analysis (LTEA) Assay for Bcl-2 (BAX) gene using HepaRG (AID 2283470). The method in brief: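 Concentration-response endpoint fitted in both directions relative to 0.5% DMSO vehicle. Human HepaRG cultures receive test chemicals for 48 h at up to 100 uM; BAX mRNA is quantified by qRT-PCR against housekeeping genes.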

Read-out in test [3]: Alpha-fetoprotein (AFP) gene, AFP (gene 174)
The test can be described thus: LTEA_HepaRG_AFP: Life Technologies and Expression Analysis (LTEA) Assay for Alpha-fetoprotein (AFP) gene using HepaRG (AID 2283472).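 For AC50: AFP transcript by TaqMan qRT-PCR normalized to ACTB GAPDH and POLR2A.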 The method, boiled down:
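After a 48 h plating period, cells are moved to serum-free induction medium and dosed in duplicate (100 uM maximum, half-log dilutions, 0.5% DMSO) for another 48 h. Total RNA goes to TaqMan qRT-PCR; AFP signal is housekeeping-normalized.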

Read-out in a further test: BCL2L11 (gene 10018)
The test can be described thus: LTEA_HepaRG_BCL2L11: Life Technologies and Expression Analysis (LTEA) Assay for Bcl-2 (BCL2L11) gene using HepaRG (AID 2283473). The method in brief: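 Cells were plated, cultured 48 h, switched to serum-free induction medium, then dosed in duplicate for 48 h at eight half-log concentrations up to 100 uM. Lysates underwent RNA isolation and TaqMan qRT-PCR; gain or loss versus DMSO was fitted.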

Read-out in test [4]: Apolipoprotein A-V (APOA5) gene, APOA5 (gene 116519)
In words: LTEA_HepaRG_APOA5: Life Technologies and Expression Analysis (LTEA) Assay for Apolipoprotein A-V (APOA5) gene using HepaRG (AID 2283474). The method in brief: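 Human liver HepaRG cells are treated 48 h with test chemicals (100 uM top, half-log dilutions, 0.5% DMSO). APOA5 mRNA induction or loss is measured by qRT-PCR relative to vehicle.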

Read-out in test [5]: Apoptosis regulator Bcl-2 (Homo sapiens) (UniProt P10415)
In words: LTEA_HepaRG_BCL2: Life Technologies and Expression Analysis (LTEA) Assay for Bcl-2 gene using HepaRG (AID 2283475). The method in brief: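 Expression change of BCL2 mRNA in HepaRG after 48 h dosing, quantified by TaqMan qRT-PCR against three endogenous controls. Concentration-response used eight points up to 100 uM, vehicle 0.5% DMSO.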

Read-out in test [6]: Bcl-2 (BID) gene, BID (gene 637)
In words: LTEA_HepaRG_BID: Life Technologies and Expression Analysis (LTEA) Assay for Bcl-2 (BID) gene using HepaRG (AID 2283476). The method, boiled down: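 Gain or loss of BID expression is fitted relative to 0.5% DMSO vehicle. Human HepaRG liver cells received a 48 h chemical exposure over an eight-point concentration range.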

Read-out in another test: Caspase-3 (Homo sapiens) (UniProt P42574)
The test can be described thus: LTEA_HepaRG_CASP3: Life Technologies and Expression Analysis (LTEA) Assay for cysteine-aspartic acid protease (CASP3) using HepaRG (AID 2283477). The method, boiled down: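 In HepaRG liver cells dosed for 48 h at up to 100 uM (eight-point, duplicate), CASP3 expression changes are scored by qRT-PCR. Activity is fitted in both directions with 0.5% DMSO as baseline.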

Read-out in test [7]: Cytochrome P450 (CYP24A1), CYP24A1 (gene 1591)
In words: LTEA_HepaRG_CYP24A1: Life Technologies and Expression Analysis (LTEA) Assay for Cytochrome P450 (CYP24A1) using HepaRG (AID 2283478). The method, boiled down:
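Human liver HepaRG cultures receive each chemical for 48 h across an eight-point half-log series topping at 100 uM in 0.5% DMSO. Induction or suppression of CYP24A1 mRNA is scored relative to vehicle after housekeeping-gene normalization.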

Read-out in test [8]: Cytochrome P450 (CYP1A2), CYP1A2 (gene 1544)
The test can be described thus: LTEA_HepaRG_CYP1A2: Life Technologies and Expression Analysis (LTEA) Assay for Cytochrome P450 (CYP1A2) using HepaRG (AID 2283479).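 For AC50: TaqMan qRT-PCR transcript level normalized to ACTB GAPDH and POLR2A.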 The method, boiled down:
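Assesses CYP1A2 mRNA in human HepaRG liver cells after 48 h chemical exposure at up to 100 uM. Values come from qRT-PCR with bidirectional curve fitting relative to DMSO.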

Read-out in test [9]: cysteine-aspartic acid protease (CASP8), CASP8 (gene 841)
The test can be described thus: LTEA_HepaRG_CASP8: Life Technologies and Expression Analysis (LTEA) Assay for cysteine-aspartic acid protease (CASP8) using HepaRG (AID 2283480). The method in brief: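 HepaRG, 48 h exposure, duplicate wells; 8 conc, half-log from 100 uM, 0.5% DMSO. Serum-free induction medium. CASP8 mRNA by TaqMan qRT-PCR, norm. ACTB/GAPDH/POLR2A; gain/loss fitted vs DMSO.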

Read-out in test [10]: Cytochrome P450 (CYP2B6), CYP2B6 (gene 1555)
The test can be described thus: LTEA_HepaRG_CYP2B6: Life Technologies and Expression Analysis (LTEA) Assay for Cytochrome P450 (CYP2B6) using HepaRG (AID 2283481). The method in brief: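 Using 48 h treatment of HepaRG cells in serum-free induction medium, concentrations spanned half-log steps from 100 uM in 0.5% DMSO vehicle. CYP2B6 mRNA induction or loss is scored by qRT-PCR against DMSO.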

Read-out in test [11]: Cytochrome P450 2C19 (Homo sapiens) (UniProt P33261)
The test can be described thus: LTEA_HepaRG_CYP2C19: Life Technologies and Expression Analysis (LTEA) Assay for CYP2C19 using HepaRG (AID 2283482). The method in brief: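 Human HepaRG liver cells received test chemicals for 48 h (highest 100 uM, half-log dilutions in 0.5% DMSO). CYP2C19 mRNA induction or loss is read by multiplexed qRT-PCR and fitted in both directions versus vehicle.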

Read-out in a further test: CYP2C8 (gene 1558)
The test can be described thus: LTEA_HepaRG_CYP2C8: Life Technologies and Expression Analysis (LTEA) Assay for CYP2C8 using HepaRG (AID 2283483). The method, boiled down: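 CYP2C8 mRNA induction or loss, by qRT-PCR normalized to ACTB/GAPDH/POLR2A, is read in HepaRG cells after 48 h treatment. Concentrations run from 100 uM down in half-log dilutions, with 0.5% DMSO as vehicle and baseline.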

Read-out in the next test: CYP2C9 (gene 1559)
The test can be described thus: LTEA_HepaRG_CYP2C9: Life Technologies and Expression Analysis (LTEA) Assay for CYP2C9 using HepaRG (AID 2283484). The method, boiled down: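 Cells plated 48 h, switched to serum-free induction medium, then treated in duplicate for 48 h at eight concentrations (max 100 uM, 0.5% DMSO). RNA then analysed by qRT-PCR for CYP2C9; curves fitted in both directions relative to DMSO.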

Read-out in the next test: CYP2E1 (gene 1571)
The test can be described thus: LTEA_HepaRG_CYP2E1: Life Technologies and Expression Analysis (LTEA) Assay for CYP2E1 using HepaRG (AID 2283485). The method in brief: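 Differentiated HepaRG cells were treated in duplicate for 48 h with chemicals in 0.5% DMSO, from 100 uM downward in half-log dilutions. RNA was then analysed by qRT-PCR for CYP2E1 induction or loss.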

Read-out in another test: CYP4A11 (gene 1579)
The test can be described thus: LTEA_HepaRG_CYP4A11: Life Technologies and Expression Analysis (LTEA) Assay for CYP4A11 using HepaRG (AID 2283486). The method, boiled down: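 Readout is CYP4A11 mRNA induction or suppression (qRT-PCR, ACTB/GAPDH/POLR2A normalization) in human HepaRG cells after 48 h chemical treatment, concentrations to 100 uM in 0.5% DMSO, fitted bidirectionally against vehicle.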

Read-out in test [12]: Cytochrome P450 3A4 (Homo sapiens) (UniProt P08684)
The test can be described thus: LTEA_HepaRG_CYP3A4: Life Technologies and Expression Analysis (LTEA) Assay for CYP3A4 using HepaRG (AID 2283487). The method, boiled down:
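Differentiated HepaRG cells in serum-free induction medium exposed in duplicate for 48 h to 8 half-log concentrations up to 100 uM in 0.5% DMSO. CYP3A4 mRNA measured by qRT-PCR normalized to ACTB, GAPDH and POLR2A; bidirectional fit versus DMSO.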

Read-out in test [13]: adenosine kinase (ADK) gene, ADK (gene 132)
In words: LTEA_HepaRG_ADK: Life Technologies and Expression Analysis (LTEA) Assay for adenosine kinase (ADK) gene using HepaRG (AID 2283471). The method, boiled down: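 Differentiated HepaRG cells dosed 48 h in serum-free induction medium, 0.5% DMSO vehicle, eight half-log concentrations from 100 uM, in duplicate. ADK mRNA by TaqMan qRT-PCR normalised to ACTB, GAPDH, POLR2A; bidirectional fit versus DMSO.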

Chain of Cytochrome P450 2C19 (Homo sapiens) (P33261 whole entry, looked up): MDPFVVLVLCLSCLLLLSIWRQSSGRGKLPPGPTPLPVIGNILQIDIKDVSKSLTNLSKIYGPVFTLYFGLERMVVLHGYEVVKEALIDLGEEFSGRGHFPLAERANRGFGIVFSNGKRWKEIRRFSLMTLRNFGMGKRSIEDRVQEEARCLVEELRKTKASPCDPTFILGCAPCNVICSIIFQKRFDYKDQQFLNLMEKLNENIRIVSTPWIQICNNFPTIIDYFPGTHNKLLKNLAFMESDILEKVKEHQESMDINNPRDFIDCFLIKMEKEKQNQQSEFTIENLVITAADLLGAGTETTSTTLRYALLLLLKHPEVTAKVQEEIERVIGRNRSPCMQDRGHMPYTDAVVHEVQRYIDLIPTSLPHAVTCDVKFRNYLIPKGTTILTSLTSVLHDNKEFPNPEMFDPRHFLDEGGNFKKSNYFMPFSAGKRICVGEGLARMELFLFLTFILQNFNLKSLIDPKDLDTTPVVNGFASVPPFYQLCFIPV
Chain of Caspase-3 (Homo sapiens) (P42574 whole entry, looked up): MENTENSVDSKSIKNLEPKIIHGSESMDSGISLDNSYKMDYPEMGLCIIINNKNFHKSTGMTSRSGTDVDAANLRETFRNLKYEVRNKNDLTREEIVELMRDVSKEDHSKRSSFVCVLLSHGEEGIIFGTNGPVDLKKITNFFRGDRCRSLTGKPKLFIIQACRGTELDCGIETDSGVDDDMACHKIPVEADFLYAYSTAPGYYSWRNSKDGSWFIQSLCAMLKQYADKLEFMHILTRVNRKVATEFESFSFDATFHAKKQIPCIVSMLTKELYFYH
Chain of Cytochrome P450 3A4 (Homo sapiens) (P08684 whole entry, looked up): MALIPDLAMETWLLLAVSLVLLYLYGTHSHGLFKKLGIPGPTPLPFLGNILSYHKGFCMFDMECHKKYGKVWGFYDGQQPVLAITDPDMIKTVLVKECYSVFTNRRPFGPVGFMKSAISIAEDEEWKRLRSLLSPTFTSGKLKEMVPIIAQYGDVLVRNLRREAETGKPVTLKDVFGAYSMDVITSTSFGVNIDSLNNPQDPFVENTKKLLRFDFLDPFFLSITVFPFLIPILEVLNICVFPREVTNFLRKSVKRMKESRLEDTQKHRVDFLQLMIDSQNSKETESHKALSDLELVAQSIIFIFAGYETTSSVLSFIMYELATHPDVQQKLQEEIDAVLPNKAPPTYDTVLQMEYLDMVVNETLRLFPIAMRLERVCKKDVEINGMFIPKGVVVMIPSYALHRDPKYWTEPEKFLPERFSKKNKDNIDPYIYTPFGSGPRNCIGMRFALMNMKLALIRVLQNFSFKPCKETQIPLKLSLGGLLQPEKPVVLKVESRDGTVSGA
Chain of Apoptosis regulator Bcl-2 (Homo sapiens) (P10415 whole entry, looked up): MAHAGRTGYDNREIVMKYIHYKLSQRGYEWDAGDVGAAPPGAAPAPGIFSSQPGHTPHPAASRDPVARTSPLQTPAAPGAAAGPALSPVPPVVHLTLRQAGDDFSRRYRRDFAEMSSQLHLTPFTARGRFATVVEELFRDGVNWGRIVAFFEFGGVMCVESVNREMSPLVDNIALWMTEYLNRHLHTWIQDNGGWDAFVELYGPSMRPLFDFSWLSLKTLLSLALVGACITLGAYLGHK

The AC50 is the concentration giving half of the maximal activity seen. Consider `CCOP(=S)(OCC)Oc1ccc2c(C)c(Cl)c(=O)oc2c1`, for which the compound was classed as inactive (in [1]; in test [2]; with BCL2L11 (gene 10018); in test [4]; in [5]; in test [6]). In addition, the outcome (in the test with Caspase-3 (Homo sapiens); in test [7]; in [9]; with CYP2C8 (gene 1558); in the test with CYP2C9 (gene 1559)) was inactive. Also, the AC50 in [3] was 36.6 µM (active); in test [8] it was 4.03 µM (active); in test [10] it was 2.49 µM (active); in [11], 12.6 µM (active); with CYP2E1 (gene 1571) it was 31.6 µM (active); with CYP4A11 (gene 1579) it was 50 µM (active).

Regarding `N#CSCSC#N`, the call (in [1]; in test [4]; in test [5]; in test [6]; with Caspase-3 (Homo sapiens); in test [7]) was inactive. Further, the compound was classed as inactive in [8] and in [9]. For the same compound, the AC50 in [2] is 50 µM (active); in [3] it was 80.2 µM (active); in the test with BCL2L11 (gene 10018), 78.8 µM (active); in test [10], 92.3 µM (active); in test [11], 90.8 µM (active); in the test with CYP2C8 (gene 1558), 89.4 µM (active). Moreover, the AC50 is 66.5 µM (active) in the test with CYP2C9 (gene 1559), 82.9 µM (active) with CYP2E1 (gene 1571), 81.5 µM (active) in the test with CYP4A11 (gene 1579) and 77.2 µM (active) in test [12].

Consider `CCc1cccc(C)c1N(C(=O)CCl)C(C)COC` (stereo not given), for which the compound was classed as inactive (in [1]; in test [2]; in test [13]; with BCL2L11 (gene 10018); in test [4]; in [5]). In addition, the compound was classed as inactive (in test [6]; in the test with Caspase-3 (Homo sapiens); in test [7]; in test [8]; in test [9]; with CYP2C9 (gene 1559)). Further, the compound was classed as inactive with CYP4A11 (gene 1579). Also, the AC50 in [3] was 77.1 µM (active); in test [10], 14.2 µM (active); in test [11] it was 16 µM (active); in the test with CYP2E1 (gene 1571) it was 50 µM (active); in test [12], 11.3 µM (active).

As to `CCCCN(CC)c1c([N+](=O)[O-])cc(C(F)(F)F)cc1[N+](=O)[O-]`, the call (in test [1]; in test [2]; in test [3]; with BCL2L11 (gene 10018); in [4]; in test [5]) was inactive. The compound was classed as inactive (in [6]; with Caspase-3 (Homo sapiens); in test [7]; in test [9]; with CYP2C8 (gene 1558); with CYP2C9 (gene 1559)). For the same compound, the result in the test with CYP2E1 (gene 1571) and with CYP4A11 (gene 1579) was inactive. In addition, the AC50 was 35.8 µM (active) in test [8], 32 µM (active) in [10], 50 µM (active) in test [11] and 23.2 µM (active) in [12].

With `CC(C1CC1)C(O)(Cn1cncn1)c1ccc(Cl)cc1` (stereo not given), the outcome (in [1]; in [2]; in [13]; with BCL2L11 (gene 10018); in [4]; in test [5]) was inactive. Besides, the compound was called inactive (in test [6]; with Caspase-3 (Homo sapiens); in test [7]; in test [8]; in test [9]; with CYP2C9 (gene 1559)). Also, the AC50 in [3] is 20.5 µM (active); in [10] it was 1.06 µM (active); in test [11], 12.8 µM (active); with CYP2C8 (gene 1558) it was 0.327 µM (active); with CYP2E1 (gene 1571) it was 49.5 µM (active); in the test with CYP4A11 (gene 1579), 49.8 µM (active). In addition, the AC50 in [12] was 3.9 µM (active).
